Measurements taken from the supplement of paper PMC11732987, “Enantioselective OTUD7B fragment discovery through chemoproteomics screening and high-throughput optimisation” (Communications Chemistry, 2025).

Target: T1, USP22 (UniProt Q9UPT9)
T1 sequence (whole entry): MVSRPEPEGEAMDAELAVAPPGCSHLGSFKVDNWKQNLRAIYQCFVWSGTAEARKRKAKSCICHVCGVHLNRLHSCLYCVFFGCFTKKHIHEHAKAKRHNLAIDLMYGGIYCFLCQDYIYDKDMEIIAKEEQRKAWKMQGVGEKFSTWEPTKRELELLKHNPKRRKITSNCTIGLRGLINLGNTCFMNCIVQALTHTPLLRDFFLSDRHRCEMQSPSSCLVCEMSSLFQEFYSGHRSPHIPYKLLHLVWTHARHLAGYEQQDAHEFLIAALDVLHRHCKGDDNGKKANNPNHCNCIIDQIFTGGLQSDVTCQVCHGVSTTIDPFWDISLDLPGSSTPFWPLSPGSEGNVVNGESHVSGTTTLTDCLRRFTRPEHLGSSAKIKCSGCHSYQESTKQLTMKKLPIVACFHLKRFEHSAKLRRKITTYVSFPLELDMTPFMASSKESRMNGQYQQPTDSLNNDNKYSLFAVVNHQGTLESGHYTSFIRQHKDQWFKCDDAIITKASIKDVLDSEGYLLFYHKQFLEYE
Assay: log2 ratio of Biotin-Ahx-Ub-VS probe labelling (fragment/DMSO); higher = less target engagement (more negative = stronger competition), active = hit call of the paper (q ≤ 0.05, log2 ratio ≤ -1)
Conditions: compound concentration: 200 uM; treatment time: 3 h
Description: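 Competitive ABPP in HEK293T cell lysate. Lysates were treated with each chloroacetamide fragment at 200 µM for 3 h, then with Biotin-Ahx-Ub-VS (0.5 µM, 1 h), NeutrAvidin-enriched and analysed by diaPASEF LC-MS/MS. Protein LFQ was median-normalised; average log2 ratio is fragment/DMSO from an unpaired t-test (n=3 treated, n=44 DMSO). Hits: q ≤ 0.05, log2 ratio ≤ -1, unique peptides ≥ 2.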

log2 ratio of Biotin-Ahx-Ub-VS probe labelling, inactive:
Cc1ccn2cc(CNC(=O)CCl)nc2c1.Cl -0.112
O=C(CCl)NCCC1=CCCCC1 -0.0359
NC(=O)C1CCCCN1C(=O)CCl (stereo not given) 0.159
NC(=O)C(Cc1ccccc1)NC(=O)CCl (stereo not given) -0.0897
O=C(CCl)N1CCc2sccc2C1 -0.23
O=C(CCl)N[C@H]1CCS(=O)(=O)c2ccccc21 -0.119
CS(=O)(=O)c1ccc(NC(=O)CCl)cc1 0.107
Cc1cccnc1NC(=O)C1CCN(C(=O)CCl)CC1.Cl 0.169
Cc1noc(N2CCN(C(=O)CCl)CC2)n1.Cl 0.0656
Cc1c(NC(=O)CCl)c(=O)n(-c2ccccc2)n1C -0.000691
Cl.O=C(CCl)N1CCC(n2nc3ccccc3n2)CC1 -0.472
O=C(CCl)Nc1cc2c(cc1Cl)OCCCO2 0.133
O=C(CCl)Nc1cc(Cl)ccc1-n1cncn1 -0.15
O=C(CCl)N1CCN(C(=O)Nc2ccccc2)CC1 0.14
CC(C)n1nccc1NC(=O)CCl 0.134
Cl.Cn1nccc1C(NC(=O)CCl)c1ccccc1 (stereo not given) -0.153
CC(O)CC1CCN(C(=O)CCl)CC1 (stereo not given) 0.037
CC(NC(=O)CCl)c1csc(-c2ccccc2)n1.Cl (stereo not given) -0.723
CC1CN(c2ccc(NC(=O)CCl)cc2)CC(C)O1 (stereo not given) -0.32
O=C(CCl)NCc1ccc(N2CCOCC2)nc1 -0.181
Cc1ccc(N(CCC#N)C(=O)CCl)cc1C 0.0466
Cc1n[nH]c(=O)c2c(NC(=O)CCl)oc(C)c12 -0.281
Cc1nc(-c2cccc(NC(=O)CCl)c2)cs1 -0.0833
O=C(CCl)N1CCCC2CCCCC21 (stereo not given) -0.0228
O=C(CCl)NCCc1ccc2c(c1)OCCO2 0.0144
Cc1ncc2c(n1)CCN(C(=O)CCl)C2 -0.119
Cc1cccn2cc(CCNC(=O)CCl)nc12.Cl -0.0399
O=C(CCl)N1CCC2(CCC(O)CC2)CC1 -0.145
Cc1cc(Cl)ccc1NC(=O)CCl -0.467
COc1ccc(C2CCCN2C(=O)CCl)c(OC)c1 (stereo not given) -0.361
O=C(CCl)NC1(c2ccc3c(c2)OCCO3)CCCC1 0.0133
O=C(CCl)N1CCCCCC1c1ncon1 (stereo not given) -0.0397
O=C(CCl)NCC1(c2ccccc2)CC1 0.0204
O=C(CCl)NCc1ccc2c(c1)OCO2 -0.126
O=C(CCl)NCCC1COCCO1 (stereo not given) 0.193
CN(C)C(=O)c1ccc(CNC(=O)CCl)cc1 0.0551
CC(=O)C1CCCCN1C(=O)CCl (stereo not given) 0.0806
CCc1c[nH]c(CNC(=O)CCl)n1.Cl -0.0631
CN(Cc1nc2ccccc2[nH]1)C(=O)CCl.Cl 0.243
Cc1ccc(C(=O)NCCNC(=O)CCl)cc1 -0.00216
